Laboratory results: ChEMBL document CHEMBL3433997, “St. Jude Leishmania screening dataset” (2016)

The molecules below were run against Solute carrier family 2, facilitated glucose transporter member 1 (Homo sapiens) (UniProt P11166) (assay: ST_JUDE_LEISH: Cytotoxicity at 2uM final concentration against transgenic Leishmania Mexicana promastigotes LmGLUT1 that are glucose transport deficient and complemented with the human glucose transporter GLUT1. Activity is measured by DNA content using SYBR green in vitro).
Format: functional

Solute carrier family 2, facilitated glucose transporter member 1 (Homo sapiens), sequence (P11166 whole entry): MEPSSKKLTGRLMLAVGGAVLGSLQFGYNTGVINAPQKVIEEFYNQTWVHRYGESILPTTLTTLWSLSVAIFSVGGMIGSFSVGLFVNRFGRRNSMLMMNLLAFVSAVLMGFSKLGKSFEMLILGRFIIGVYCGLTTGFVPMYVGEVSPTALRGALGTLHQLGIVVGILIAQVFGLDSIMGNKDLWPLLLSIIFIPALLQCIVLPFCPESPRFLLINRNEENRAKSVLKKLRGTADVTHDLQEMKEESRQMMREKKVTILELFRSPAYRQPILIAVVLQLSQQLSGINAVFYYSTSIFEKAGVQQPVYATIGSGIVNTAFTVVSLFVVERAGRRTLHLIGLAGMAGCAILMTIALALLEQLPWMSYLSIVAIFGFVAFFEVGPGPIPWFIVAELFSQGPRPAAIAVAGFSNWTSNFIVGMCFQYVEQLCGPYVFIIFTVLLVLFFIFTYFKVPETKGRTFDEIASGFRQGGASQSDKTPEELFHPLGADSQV

First: N#Cc1ccc(C2CCN(CC[C@H](N)Cc3ccc(Cl)s3)CC2)cc1
Second: CCOC(=O)C1CCN(CCOc2cc(NC(=O)/C=C/c3ccccc3Cl)ccc2Br)CC1
The inhibition of the first is higher: 22.8% for the first, 8.71% for the second.

Compared with `O=C(Nc1ccccc1)NC1CCN(CCC2(c3ccc(Cl)c(Cl)c3)COCN(C(=O)c3ccccc3)C2)C1` (stereo unspecified), `CCOC(=O)c1ccc(NC(=O)N[C@@H](Cc2ccccc2)C(=O)NC2CCN(Cc3ccc(O)cc3)C2)cc1` (stereo partly specified) is lower in inhibition: 4.31% for the first, -1.09% for the second.

Compared with `CCCNCc1ccc(-c2ccc(CN(C(=O)c3nn(-c4ccccc4)nc3C)C(C)CN(C)C)cc2)nc1` (stereo unspecified), `CC1CN(c2cnn(Cc3cccc(NC(=O)Nc4ccc(-c5ccccc5)cc4)c3)c(=O)c2Cl)CC(C)N1` (stereo unspecified) is higher in inhibition: 1.37% for the first, 8.54% for the second.

Compared with `CC1CCN(CC[C@H]2CCCN2S(=O)(=O)c2cccc(NC(=O)c3ccc(-c4ccccc4)cc3)c2)CC1`, `O=C(NCCCCN1CCC(c2ccc3c(c2O)CCCC3)CC1)c1ccc(NC(=O)c2ccc(Cl)cc2)cc1` is lower in inhibition: 3.61% for the first, 1.7% for the second.

Compared with `Cc1ccc(-n2c(=O)c3c(n4c(SC(C)C)nnc24)-c2ccccc2CC32CCCCC2)cc1`, `Cc1ccccc1N1CCN(c2ccc(C(=O)NC(C)C)cn2)CC1` is lower in inhibition: 7.08% for the first, 0.52% for the second.

First: CCOc1c(CNCCCNc2nc3ccccc3[nH]2)cc(Br)cc1OC
Second: Cc1cc(NC(=O)Nc2ccc3ncccc3c2)c2ccccc2n1
The inhibition of the first is lower: 2.6% for the first, 4.47% for the second.

Compared with `CC(=O)Nc1cccc(C(=O)Nc2ccc(-c3ccc(-c4nc5cccc(C)c5[nH]4)s3)cc2)c1`, `CCNC(=O)Nc1ccc(-c2ccc(-c3nc4cccc(C)c4[nH]3)s2)cc1` is higher in inhibition: -0.38% for the first, 11.7% for the second.

First: COc1ccc(CN2CCN(CCCCNC(=O)c3ccc(NC(=O)c4ccc(Cl)cc4)cc3)CC2)c(OC)c1
Second: O=C(NCCCCNCC(Cc1cccc(O)c1)c1ccccc1)c1ccc(NC(=O)c2ccc(Cl)cc2)cc1 (stereo unspecified)
The inhibition of the first is higher: 6.23% for the first, -0.19% for the second.

Compared with `COc1ccc(C=NNc2cc(C)nc3ccc(OC)cc23)c(OC)c1`, `CN(C)c1ccnc2ccc(NC(=O)Nc3ccnc4ccccc34)cc12` is lower in inhibition: 8% for the first, 1.93% for the second.

First: C[C@@H](CNc1ccnc(Nc2ccc3[nH]c(=O)[nH]c3c2)n1)c1ccccc1
Second: Fc1ccc2[nH]c(-c3cccc(-c4ccc(CNCCc5ccncc5)cc4)c3)nc2c1
The inhibition of the first is lower: -3.02% for the first, 13.9% for the second.

First: CC1CCN(C(=O)CSc2nc(-c3ccc(C(C)C)cc3)no2)CC1
Second: CN(C)c1cccc2c1nc(-c1ccco1)n2CC1CCCN1 (stereo unspecified)
The inhibition of the first is higher: 7.2% for the first, -1.97% for the second.

Compared with `Nc1c(C(=O)NCCCCN2CCN(c3nsc4ccccc34)CC2)sc2ccccc12`, `c1ccc2c3c([nH]c2c1)C(c1ccc2c(c1)CCO2)N(c1ncnc(N2CCN(CCCN4CCOCC4)CC2)n1)CC3` (stereo unspecified) is higher in inhibition: 5.13% for the first, 8.79% for the second.

Going from `CCCCCc1cnc2nc(N)nc(N)c2c1C` to `Cc1cc(C)c(-c2n[nH]c3c2C(c2cccc(Cl)c2)N(Cc2ccco2)C3=O)c(O)c1` (stereo unspecified), the inhibition falls from 13.6% to 1.7%.

These molecules were tested against Hexose transporter 1 (Plasmodium falciparum) (UniProt O97467) (assay: ST_JUDE_LEISH: Cytotoxicity at 2uM final concentration against transgenic Leishmania Mexicana promastigotes LmPfHT that are glucose transport deficient and complemented with the Plasmodium falciparum hexose transporter. Activity is measured by DNA content using SYBR green in vitro).
Format: functional

Compared with `COc1cc(Cc2cnc(N)nc2N)cc(OCCCCC2SC(=O)NC2=O)c1Br` (stereo unspecified), `CCCCCc1cnc2nc(N)nc(N)c2c1C` is higher in inhibition: 4.54% for the first, 13.5% for the second.

Going from `O=C(Nc1ccc(-c2nc3ccc(NC(=O)c4ccc(Br)cc4)cc3[nH]2)cc1)c1ccc(Br)cc1` to `Cc1ccc(NC(=O)c2ccc(Cl)cc2)cc1-c1ccc(C(=O)Nc2ccncc2)cc1`, the inhibition rises from -0.68% to 1.31%.

Compared with `CN1CCCN(c2ccnc3cc4c(cc23)N(C(=O)c2ccccc2Cl)CC4)CC1`, `Cc1ccccc1N1CCN(c2ccc(C(=O)NC(C)C)cn2)CC1` is lower in inhibition: 0.96% for the first, -0.59% for the second.

Compared with `CC(C)(C(=O)Nc1ccc(C2CCC(NCC3CC3)CC2)c(Cl)c1)c1ccc(C(F)(F)F)cc1` (stereo unspecified), `N#CCOc1c(C2CCN(CCCCNC(=O)c3ccc(-c4ccc(C(F)(F)F)cc4)cc3)CC2)ccc2c1CCCC2` is higher in inhibition: 0.31% for the first, 3.28% for the second.

Going from `O=C(Nc1cn(-c2ccc(OCc3cccc(F)c3)c(Cl)c2)c2ncncc12)c1ccncc1` to `O=C(Nc1cccc(CN2CCCN(Cc3cccc(F)c3)CC2)c1)c1ccc(Cl)c(Cl)c1`, the inhibition rises from 1.05% to 2.83%.

First: CCN(CC)CCN(CCCc1ccc(-c2ccc(C(F)(F)F)cc2)cc1)C(=O)Cn1c(CCc2cccc(F)c2F)nc(=O)c2ccccc21
Second: Fc1ccc2[nH]c(-c3cccc(-c4ccc(CNCCc5ccncc5)cc4)c3)nc2c1
The inhibition of the first is lower: 2.91% for the first, 12.6% for the second.

Going from `O=C(/C=C/c1ccc(Cl)c(Cl)c1)NCCCCCN1CCC(C(=O)Nc2cccc(Cl)c2)CC1` to `CCOC(=O)C1CCN(CCOc2cc(NC(=O)/C=C/c3ccccc3Cl)ccc2Br)CC1`, the inhibition rises from 1.97% to 6.51%.

First: CCC(CC)(Cc1ccccc1)NC(=O)[C@H](Cc1ccc(OC)c(OC)c1)Nc1ccc(C#N)c2ccccc12
Second: CCOC(=O)c1ccc(NC(=O)N[C@@H](Cc2ccccc2)C(=O)NC2CCN(Cc3ccc(O)cc3)C2)cc1 (stereo partly specified)
The inhibition of the first is higher: 2.31% for the first, 1.43% for the second.

Going from `O=C(NCc1ccc(Cl)cc1)c1ccc(CN2CCCN(CC3CCCCC3)CC2)cc1` to `O=C(NCCCCN1CCC(c2ccc3c(c2O)CCCC3)CC1)c1ccc(NC(=O)c2ccc(Cl)cc2)cc1`, the inhibition falls from 5.73% to 2.56%.

Going from `Cc1cc(=NN=Cc2ccccc2F)c2cc(F)ccc2[nH]1` to `Cc1cc(NC(=O)Nc2ccc3ncccc3c2)c2ccccc2n1`, the inhibition rises from 3.14% to 3.97%.

Compared with `Clc1cc(Nc2ccnc3ccc(Br)cc23)ccc1Oc1ccc2ccccc2c1Cl`, `CN(C)c1ccnc2ccc(NC(=O)Nc3ccnc4ccccc34)cc12` is lower in inhibition: 5.44% for the first, 2.58% for the second.

Going from `N#Cc1ccc(C2CCN(CC[C@H](N)Cc3ccc(Cl)s3)CC2)cc1` to `CC1CCN(C(=O)CSc2nc(-c3ccc(C(C)C)cc3)no2)CC1`, the inhibition falls from 10.7% to 9.21%.

Compared with `O=C(Nc1ccccc1)NC1CCN(CCC2(c3ccc(Cl)c(Cl)c3)COCN(C(=O)c3ccccc3)C2)C1` (stereo unspecified), `CC1CCN(CC[C@H]2CCCN2S(=O)(=O)c2cccc(NC(=O)c3ccc(-c4ccccc4)cc3)c2)CC1` is lower in inhibition: 4.43% for the first, 1.72% for the second.

First: CCCNCc1ccc(-c2ccc(CN(C(=O)c3nn(-c4ccccc4)nc3C)C(C)CN(C)C)cc2)nc1 (stereo unspecified)
Second: CC1CN(c2cnn(Cc3cccc(NC(=O)Nc4ccc(-c5ccccc5)cc4)c3)c(=O)c2Cl)CC(C)N1 (stereo unspecified)
The inhibition of the first is lower: 0.07% for the first, 5.56% for the second.

Compared with `Cc1ccc(-n2c(=O)c3c(n4c(SC(C)C)nnc24)-c2ccccc2CC32CCCCC2)cc1`, `CCNC(=O)Nc1ccc(-c2ccc(-c3nc4cccc(C)c4[nH]3)s2)cc1` is higher in inhibition: 6.98% for the first, 8.87% for the second.

First: CCOc1c(CNCCCNc2nc3ccccc3[nH]2)cc(Br)cc1OC
Second: COc1ccc(C=NNc2cc(C)nc3ccc(OC)cc23)c(OC)c1
The inhibition of the first is lower: -3.13% for the first, 7.55% for the second.

Going from `CC(=O)Nc1cccc(C(=O)Nc2ccc(-c3ccc(-c4nc5cccc(C)c5[nH]4)s3)cc2)c1` to `O=C(NCCCCNCC(Cc1cccc(O)c1)c1ccccc1)c1ccc(NC(=O)c2ccc(Cl)cc2)cc1` (stereo unspecified), the inhibition falls from 1.16% to -3.38%.

Going from `COc1ccc(CN2CCN(CCCCNC(=O)c3ccc(NC(=O)c4ccc(Cl)cc4)cc3)CC2)c(OC)c1` to `Nc1c(C(=O)NCCCCN2CCN(c3nsc4ccccc34)CC2)sc2ccccc12`, the inhibition falls from 4.9% to 4.14%.

First: C[C@@H](CNc1ccnc(Nc2ccc3[nH]c(=O)[nH]c3c2)n1)c1ccccc1
Second: Cc1cc(C)c(-c2n[nH]c3c2C(c2cccc(Cl)c2)N(Cc2ccco2)C3=O)c(O)c1 (stereo unspecified)
The inhibition of the first is lower: -0.02% for the first, 5.35% for the second.

First: CN(C)c1cccc2c1nc(-c1ccco1)n2CC1CCCN1 (stereo unspecified)
Second: c1ccc2c3c([nH]c2c1)C(c1ccc2c(c1)CCO2)N(c1ncnc(N2CCN(CCCN4CCOCC4)CC2)n1)CC3 (stereo unspecified)
The inhibition of the first is lower: -3.51% for the first, 3.13% for the second.
